{"source": "PubChem BioAssay (NCATS)", "key": {"[1]": {"tested_on": "HEK293", "test": "Cytotoxic Profiling of Annotated Libraries Using Quantitative High-Throughput Screening (AID 1296008); note: potency is the fitted concentration of half-maximal effect; for max response: % is set by controls: 0 for no effect and ±100 for the full control effect", "details": "Five cell lines viability, CellTiter-Glo ATP luminescence, 48-72 h; max response: stronger effect = lower value", "in_short": "(§1)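 Cells exposed to compounds for 48 or 72 hr at 37 degrees Celsius. Viability read as ATP-coupled luminescence with CellTiter-Glo after 10 min at room temperature.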"}, "[2]": {"tested_on": "HaCat", "test": "Cytotoxic Profiling of Annotated Libraries Using Quantitative High-Throughput Screening (AID 1296008)", "details": "Five cell lines viability, CellTiter-Glo ATP luminescence, 48-72 h; max response: stronger effect = lower value", "in_short": "as §1"}, "[3]": {"tested_on": "NIH3T3", "test": "Cytotoxic Profiling of Annotated Libraries Using Quantitative High-Throughput Screening (AID 1296008)", "details": "Five cell lines viability, CellTiter-Glo ATP luminescence, 48-72 h; max response: stronger effect = lower value", "in_short": "as §1"}, "[4]": {"tested_on": "HACAT", "test": "qHTS assay to identify novel small-molecules to repurpose for Merkel cell carcinoma treatment (AID 1296009)", "details": "MCC and control cell lines, CellTiter-Glo viability, 72 h; at 44.8 µM (top of the series) unless noted", "in_short": "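Dose-response viability screen; 72 hr exposure at 37 degree celsius; CellTiter-Glo added, 10 min room temperature, luminescence read; RLUs scaled between no-cell and DMSO wells.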"}}, "note": "Results filed as inconclusive are left out. Unmarked numbers belong to inactive results. Calls of active or inactive are those of the source. Calls come from the whole dose curve; as a rule, active = well fitted inhibition curve with a large enough effect; inconclusive = small, poorly fitted or top-dose-only effect; inactive = flat fitted curve, though single readings scatter. Where a SMILES comes first, the peptide text is derived from it. [ ]: non-standard residue; d: D form. Hyp = O=C(O)[CH]1C[CH](O)CN1; Phe(ol) = N[CH](CO)Cc1ccccc1; Iva = CC[C](C)(N)C(=O)O; Aib = CC(C)(N)C(=O)O; note: nearly all actives have a fitted effect of over 60% in size"}
{"smiles": "c1cc(NCCc2c[nH]c3ccccc23)cc(Nc2ccncc2)c1", "values": [{"measurement": "max response", "setting": "[1]", "result": -111, "unit": "%"}, {"measurement": "outcome", "setting": "[2]", "result": "inactive"}, {"measurement": "max response", "setting": "[3]", "result": -50.3, "unit": "%"}, {"measurement": "outcome", "setting": "[4]", "result": "inactive"}]}
{"smiles": "NC(=O)c1cnc(N[C@@H]2CCCC[C@@H]2N)nc1Nc1cccc(-n2nccn2)c1", "values": [{"measurement": "Potency", "setting": "[1]", "result": "11.7 µM (active)"}, {"measurement": "Potency", "setting": "[2]", "result": "13.2 µM (active)"}, {"measurement": "Potency", "setting": "[3]", "result": "23.4 µM (active)"}]}
{"smiles": "COc1ccc2c(c1)C(C(=O)N(Cc1ccc(N(C)C)cc1)c1ccc(C(C)C)cc1)CCC2", "note": "(stereo not drawn)", "values": [{"measurement": "Potency", "setting": "[1]", "result": "11.6 µM (active)"}, {"measurement": "max response", "setting": "[2]", "result": -43.6, "unit": "%"}, {"measurement": "max response", "setting": "[3]", "result": 3.67, "unit": "%"}]}
{"smiles": "CC(=O)C1(C)CCC2C3C=C(C)C4=CC(=O)CCC4(C)C3CCC21C", "note": "(stereo not drawn)", "values": [{"measurement": "Potency", "setting": "[1]", "result": "10.3 µM (active)"}, {"measurement": "max response", "setting": "[2]", "result": -54.8, "unit": "%"}, {"measurement": "max response", "setting": "[3]", "result": -16.2, "unit": "%"}]}
{"smiles": "COc1ccc(CCc2nc3c(C)c(-c4c(C)noc4C)c(C)cc3n2CCN2CCOCC2)cc1", "values": [{"measurement": "Potency", "setting": "[1]", "result": "23.1 µM (active)"}, {"measurement": "max response", "setting": "[2]", "result": -20.3, "unit": "%"}, {"measurement": "max response", "setting": "[3]", "result": -12.8, "unit": "%"}]}
{"smiles": "CCC(C)(NC(=O)C(CCC(N)=O)NC(=O)C1CC(O)CN1C(=O)C(C)(C)NC(=O)C(C)(C)NC(=O)C(CC(C)C)NC(=O)CNC(=O)C(NC(=O)C(C)(C)NC(=O)C(C)(C)NC(=O)C(C)(C)NC(=O)C(Cc1ccccc1)NC(C)=O)C(C)C)C(=O)N1CC(O)CC1C(=O)NC(C)(C)C(=O)NC(CO)Cc1ccccc1", "note": "(stereo not drawn) (Ac-F[Aib][Aib][Aib]VGL[Aib][Aib][Hyp]Q[Iva][Hyp][Aib][Phe(ol)]; configuration not given here)", "values": [{"measurement": "max response", "setting": "[1]", "result": -14.6, "unit": "%"}, {"measurement": "outcome", "setting": "[2]", "result": "inactive"}, {"measurement": "max response", "setting": "[3]", "result": 2.9, "unit": "%"}, {"measurement": "outcome", "setting": "[4]", "result": "inactive [at 9.27 µM]"}]}
{"smiles": "O=C(Nc1cccc([N+](=O)[O-])c1)c1cccc(S(=O)(=O)N2CCCCCC2)c1", "values": [{"measurement": "Potency", "setting": "[1]", "result": "6.51 µM (active)"}, {"measurement": "max response", "setting": "[2]", "result": -27.5, "unit": "%"}]}
{"smiles": "CC1CCCC(O)CCC/C=C/c2cc(OS(=O)(=O)O)cc(O)c2C(=O)O1", "note": "(stereo not drawn)", "values": [{"measurement": "max response", "setting": "[1]", "result": -20.5, "unit": "%"}, {"measurement": "max response", "setting": "[2]", "result": 0.348, "unit": "%"}, {"measurement": "outcome", "setting": "[3]", "result": "inactive"}]}
{"smiles": "O=C(Nc1ccc(C(O)(C(F)(F)F)C(F)(F)F)cc1)c1ccc(C(F)(F)F)cc1", "values": [{"measurement": "Potency", "setting": "[1]", "result": "10.3 µM (active)"}, {"measurement": "Potency", "setting": "[2]", "result": "8.2 µM (active)"}, {"measurement": "Potency", "setting": "[3]", "result": "20.6 µM (active)"}]}
{"smiles": "C=C1C(=O)O[C@@H]2C3=C(C)CCC[C@]3(C)CC[C@@]12O", "values": [{"measurement": "Potency", "setting": "[1]", "result": "8.2 µM (active)"}, {"measurement": "Potency", "setting": "[3]", "result": "14.6 µM (active)"}]}
{"smiles": "CCCc1cc2c(N3CCN(C4=NCC(C)(C)S4)CC3)ncnc2s1", "values": [{"measurement": "Potency", "setting": "[1]", "result": "5.8 µM (active)"}, {"measurement": "outcome", "setting": "[2]", "result": "inactive"}, {"measurement": "outcome", "setting": "[4]", "result": "inactive"}]}
{"smiles": "O=C(NC1CCN(CCCCC2(C(=O)NCC(F)(F)F)c3ccccc3-c3ccccc32)CC1)c1ccccc1-c1ccc(C(F)(F)F)cc1", "values": [{"measurement": "Potency", "setting": "[1]", "result": "11.6 µM (active)"}, {"measurement": "Potency", "setting": "[3]", "result": "7.31 µM (active)"}]}
{"smiles": "COc1cc([C@H]2O[C@H](c3cc(OC)c4c(c3)OCO4)[C@H](C)[C@H]2C)cc(OC)c1OC", "values": [{"measurement": "Potency", "setting": "[1]", "result": "0.893 µM (active)"}, {"measurement": "outcome", "setting": "[2]", "result": "inactive"}, {"measurement": "outcome", "setting": "[4]", "result": "inactive [at 17.4 µM]"}]}
{"smiles": "C=C1C(=O)OC2/C=C(/C)C3=CC(=O)C(C)(CC(OC(=O)/C(C)=C/COC(C)=O)C12)O3", "note": "(stereo not drawn)", "values": [{"measurement": "Potency", "setting": "[1]", "result": "2 µM (active)"}, {"measurement": "Potency", "setting": "[3]", "result": "3.99 µM (active)"}]}
{"smiles": "O=c1ccc2ccc(OCCCCN3CCN(c4cccc5sccc45)CC3)cc2[nH]1", "values": [{"measurement": "Potency", "setting": "[1]", "result": "11.6 µM (active)"}, {"measurement": "max response", "setting": "[3]", "result": -13.6, "unit": "%"}]}
{"smiles": "c1ccc(-c2cnn3cc(-c4ccc(OCCN5CCOCC5)cc4)cnc23)cc1", "values": [{"measurement": "Potency", "setting": "[1]", "result": "2.31 µM (active)"}, {"measurement": "outcome", "setting": "[2]", "result": "inactive"}, {"measurement": "outcome", "setting": "[4]", "result": "inactive"}]}
{"smiles": "CC(C)CCNC(=O)c1ccc2c(c1)nc(Nc1n[nH]c3ccc(-c4ccccc4OC(F)(F)F)cc13)n2C1CCC(O)CC1", "note": "(stereo not drawn)", "values": [{"measurement": "Potency", "setting": "[1]", "result": "9.2 µM (active)"}, {"measurement": "outcome", "setting": "[2]", "result": "inactive"}, {"measurement": "outcome", "setting": "[4]", "result": "inactive"}]}
{"smiles": "O=C(Nc1ccc(-c2ccnc(Nc3ccc(N4CCOCC4)cc3)n2)cc1)C1CCCN1", "note": "(stereo not drawn)", "values": [{"measurement": "Potency", "setting": "[1]", "result": "6.51 µM (active)"}, {"measurement": "outcome", "setting": "[2]", "result": "inactive"}, {"measurement": "outcome", "setting": "[4]", "result": "inactive"}]}
{"smiles": "CN(C)C(=O)NC1(c2ccccc2)CCN(CCC[C@]2(c3ccc(Cl)c(Cl)c3)CCCN(C(=O)c3ccccc3)C2)CC1", "values": [{"measurement": "Potency", "setting": "[1]", "result": "16.4 µM (active)"}, {"measurement": "Potency", "setting": "[3]", "result": "20.6 µM (active)"}]}
{"smiles": "CC(=O)O[C@H]1C[C@H](OC(C)=O)[C@]2(C)[C@H](CC[C@@]34O[C@@H]3C3=C(C)C(=O)O[C@@H]3C[C@H]42)C1(C)C", "values": [{"measurement": "Potency", "setting": "[1]", "result": "5.63 µM (active)"}, {"measurement": "outcome", "setting": "[2]", "result": "inactive"}, {"measurement": "max response", "setting": "[3]", "result": -18, "unit": "%"}, {"measurement": "outcome", "setting": "[4]", "result": "inactive [at 17.4 µM]"}]}
{"smiles": "CCCC(CCC)C(=O)Nc1ccn([C@@H]2O[C@H](CO)[C@@H](O)C2(F)F)c(=O)n1", "values": [{"measurement": "Potency", "setting": "[1]", "result": "6.51 µM (active)"}, {"measurement": "Potency", "setting": "[3]", "result": "4.11 µM (active)"}]}
{"smiles": "Cc1sc2c(c1C)C(c1ccc(Cl)cc1)=N[C@@H](CC(=O)Nc1ccc(OCCOCCOCCOCCNc3cccc4c3C(=O)N(C3CCC(=O)NC3=O)C4=O)cc1)c1nnc(C)n1-2", "note": "(stereo partly drawn)", "values": [{"measurement": "Potency", "setting": "[1]", "result": "0.0447 µM (active)"}, {"measurement": "max response", "setting": "[3]", "result": -54, "unit": "%"}]}
{"smiles": "Clc1ccc(Nc2nc3ccccc3c3nc(C4CCCCC4)[nH]c23)cc1Cl", "values": [{"measurement": "Potency", "setting": "[1]", "result": "11.6 µM (active)"}, {"measurement": "Potency", "setting": "[3]", "result": "20.6 µM (active)"}]}
{"smiles": "Cn1cc(-c2cnn3c(N)c(Br)c([C@@H]4CCCNC4)nc23)cn1", "values": [{"measurement": "Potency", "setting": "[1]", "result": "1.16 µM (active)"}, {"measurement": "Potency", "setting": "[3]", "result": "2.06 µM (active)"}]}
{"smiles": "C=C1CO[C@@]2(O[C@H]3CC4C5CC=C6C[C@@H](O)C[C@@H](O[C@@H]7OC[C@H](O)[C@H](O[C@@H]8OC[C@@H](O)[C@H](O)[C@H]8O)[C@H]7O[C@@H]7O[C@@H](C)[C@H](OC(C)=O)[C@@H](OC(C)=O)[C@H]7OC(C)=O)[C@]6(C)C5CC[C@]4(C)[C@@H]3[C@@H]2C)[C@@H](O)[C@H]1OC1OC(C)C(O)C(O)C1O", "note": "(stereo partly drawn)", "values": [{"measurement": "max response", "setting": "[1]", "result": -19.9, "unit": "%"}, {"measurement": "outcome", "setting": "[2]", "result": "inactive"}, {"measurement": "outcome", "setting": "[3]", "result": "inactive"}, {"measurement": "outcome", "setting": "[4]", "result": "inactive [at 9.27 µM]"}]}
{"smiles": "Cc1cc2c(c(=O)o1)C=C1CC[C@H]([C@H](C)Cn3cnc(=N)c4[nH]cnc43)C[C@@H]1O2", "values": [{"measurement": "Potency", "setting": "[1]", "result": "8.2 µM (active)"}, {"measurement": "outcome", "setting": "[2]", "result": "inactive"}, {"measurement": "max response", "setting": "[3]", "result": -1.79, "unit": "%"}, {"measurement": "outcome", "setting": "[4]", "result": "inactive"}]}
